In all, about 52,000 compounds went through this assay and about 4,300 (8.3%) were called active. Only a selection was taken, and actives are over-represented in it overall. A number with no mark means an inactive call. No stated cut-off is given here; in the data, active means survival mostly below about 52% (no sharp cut-off); inactive means mostly above about 56%.
system: DeltatarO mutant; experiment: growth inhibition of S. aureus wild type versus tarO mutant, primary screen, teichoic acid synthesis inhibitors, RN4220, OD600 (AID 463173); settings: OD600, 18 h, hits give low values, screened at 18.75 µg/mL (by protocol)

Structure (SMILES)	survival
O=C(CNCC1CCCO1)NCc1ccco1 (stereo unspecified)	97%
O=C(CSc1nc2c(c(=O)[nH]1)CCC2)Nc1ccccc1F	73%
COc1ccc(S(=O)(=O)N2CCN(Cc3ccc4c(c3)OCO4)CC2)cc1OC	43% (active)
COc1ccc(CCNC(=O)CCCn2c(=O)c3cccn3c3ccc(F)cc32)cc1OC	43% (active)
CCc1ccc(NC(=O)N2CC=C(c3c[nH]c4ccccc34)CC2)cc1	39% (active)
COc1ccc(-c2cc(C(=O)NCc3ccc(F)cc3)c3c(-c4ccc(F)cc4)[nH]nc3n2)cc1OC	72%
CCc1ccc(CNC(=O)c2cnc(N3CCCCC3)c3ccccc23)cc1	94%
O=C(NC1CCCCC1)c1ccc(CSc2nc3cccnc3n2Cc2ccccc2F)cc1	93%
COc1ccc(NC(=O)CCCSc2nc(-c3ccco3)cc(C(F)(F)F)n2)cc1	55%
COc1ccc(-c2nc3ccccc3o2)cc1NC(=O)COc1c(C)cc(Cl)cc1Cl	67%
N#Cc1ccccc1NC(=O)CNCC1CCCO1 (stereo unspecified)	76%
CCOc1ccc(NC(=O)Cn2c3ncccc3c(=O)n2-c2ccc(CC)cc2)cc1	85%
Cc1cccc(NS(=O)(=O)c2nnc(NC(=O)C3CCCCC3)s2)c1	34% (active)
O=C(NCCCN1CCCCC1)c1cc(Sc2ccc(Cl)cc2)nc2ccccc12	17% (active)
Cc1cc2oc(C(=O)Nc3sc4c(c3C(=O)NCC3CCCO3)CCCC4)cc(=O)c2cc1C (stereo unspecified)	47% (active)
CCOc1ccccc1N(CC)C(=O)c1cc2c(=O)n(CC)c3ccccc3c2s1	121%
N#Cc1ccccc1NC(=O)CSc1nnc(N)s1	76%
CCc1cccc(NC(=O)Nc2csc3c2CCCC3)c1	114%
COc1cc(C(=O)NCCOc2ccc(C)c(C)c2)cc(OC)c1OC	98%
O=c1c2sc3ccccc3c2n(Cc2cccc(C(F)(F)F)c2)c(=O)n1Cc1ccc(F)cc1	114%
CCOC(=O)c1ccc(NC(=O)CSc2nc(C)c(Cc3ccccc3)c(=O)[nH]2)cc1	45% (active)
Cc1ccc(C)c(N2CCN(C(c3ccccc3)c3nnc(-c4ccccc4F)o3)CC2)c1 (stereo unspecified)	61%
O=C(Nc1cccc(-c2nc3ccccc3o2)c1)c1ccc(-c2ccc(Br)cc2)o1	39% (active)
CCN(CC)C(=O)c1ccccc1NC(=O)c1ccccc1	92%

Structure (SMILES)	survival
Fc1ccc(Nc2ncnc3c2nc2n3CCCC2)cc1	74%
Cc1c(C(=O)N(Cc2ccc(N(C)C)cc2)CC2CCCO2)oc2ccccc12 (stereo unspecified)	61%
CCc1c(C)nc2cc(-c3ccc(OC)c(OC)c3)nn2c1NCC(C)(C)CN(C)C	98%
O=c1ccc(-c2ccccc2)nn1Cc1ccc(F)cc1Cl	49%
CCOC(=O)c1oc2c(c1C)/C(=N/OC(=O)c1ccccc1Cl)CCC2	69%
O=C(CCCn1c(=O)c2cccn2c2ccccc21)NCCc1ccc(Cl)cc1	32% (active)
C/C(Cc1ccccc1)=N\NC(=O)c1cc(C(C)(C)C)[nH]n1	101%
COc1ccc2cc(CNc3ccccc3)c(=O)n(CC(=O)Nc3ccc(C)cc3C)c2c1	0% (active)
COc1cccc(CSc2nc3n(n2)C(CC(C)C)C(C(=O)Nc2ccccc2C)=C(C)N3)c1 (stereo unspecified)	87%
CCOC(=O)N1CCN(Cc2nc3cc([N+](=O)[O-])ccc3n2C(C)C)CC1	92%
CN1C(=O)/C(=C2/SC(=S)N(c3cccc(O)c3)C2=O)c2ccccc21	54%
COc1cccc(-n2cc(C(=O)NCc3ccccc3OC)c3ccccc3c2=O)c1	72%
CC(C)c1ccc2c(c1)-c1ccccc1S(=O)(=O)N2CC(=O)N1CCCCC1	85%
COC(=O)c1ccccc1NC(=O)CSc1nc(-c2ccccc2)cc(C(F)(F)F)n1	25% (active)
COc1ccc(OC)c(S(=O)(=O)N2CCC(C(=O)NCCC3=CCCCC3)CC2)c1	92%
COC(=O)c1ccc(NC(=O)CN(C)S(=O)(=O)c2ccc3c(c2)CCCC(=O)N3)cc1	79%
Cc1ccc(-c2nc3cc(NC(=O)c4cc5ccccc5o4)ccc3o2)cc1Cl	139%
O=C(CCn1c(=O)c2cccn2c2cccnc21)N1CCN(c2ccccc2)CC1	102%
COc1cc(CNCCSc2nnnn2C)ccc1OCc1ccc(Cl)cc1Cl	30% (active)
Cc1ccc2oc(-c3ccc(NC(=O)c4oc5ccc(Cl)cc5c4C)cc3)nc2c1	66%
COCCNC(=O)CCCn1c(SCC(=O)c2ccc(Br)cc2)nc2c(sc3ccccc32)c1=O	68%
CCC(=O)N1CCc2cc(Br)cc(S(=O)(=O)CCC(=O)NCCc3ccc(Cl)cc3)c21	70%
CS(=O)(=O)n1c(=O)sc2ccccc21	99%
CCOc1ccc(-c2oc3ccc(C)cc3c(=O)c2O)cc1	91%

Structure (SMILES)	survival
Cn1c(=S)[nH]c2c(c1=O)C1(CCCC1)Cc1ccccc1-2	80%
O=C(Nc1sc2c(c1C(=O)NCc1ccco1)CCCC2)c1cc(=O)c2ccccc2o1	43% (active)
COc1ccc(CCN2C(=O)c3[nH]nc(-c4ccccc4O)c3C2c2ccc(O)c(OC)c2)cc1 (stereo unspecified)	30% (active)
COc1ccc(S(=O)(=O)Cc2ccc(C(=O)N3CCN(c4cc(C)ccc4C)CC3)o2)cc1	130%
Cc1nn(CCC(=O)Nc2cccc(C#N)c2)c(C)c1S(=O)(=O)N1CCCCC1	88%
Cc1ccc(CNC(=O)CN2CCCN(Cc3ccc(F)cc3)S2(=O)=O)cc1	67%
COc1ccc2oc(-c3ccc(C)c(NC(=O)Cc4ccc(Cl)cc4)c3)nc2c1	151%
O=C(O)CCn1c(=O)c2cccn2c2cccnc21	98%
CCn1c(CN2CCC(C)CC2)nc2cc(NC(=O)c3ccc([N+](=O)[O-])cc3)ccc21	86%
CCCCOc1ccc(C2(C(=O)O)CCCC2)cc1	103%
Cc1cc(C)cc(NC(=O)COCc2cc(-c3ccc4c(c3)OCO4)on2)c1	55%
CC(=O)c1ccc(NS(=O)(=O)c2ccc(-c3cc(C)no3)s2)cc1	122%
COc1ccc(NC(=O)c2ccc3oc(=O)c(S(=O)(=O)c4ccc(C)cc4)cc3c2)cc1OC	90%
Cc1ccc(C(=O)Nc2nc3n(n2)C(c2ccc(F)cc2)C=C(c2ccccc2)N3)cc1 (stereo unspecified)	43% (active)
CCc1nccn1S(=O)(=O)c1cc(Br)ccc1Br	43% (active)
CCCCn1c(CNC(=O)C23CC4CC(CC(C4)C2)C3)nnc1SCC(=O)Nc1ccccc1	54%
CCOC(=O)C1CCCN(S(=O)(=O)c2cc3c4c(c2)CC(=O)N4CCC3)C1 (stereo unspecified)	93%
CN(C)c1ccc(Nc2ncnc3sc4c(c23)CCCC4)cc1	106%
Cc1ccc(CNC(=O)c2ccc3c(O)c(S(=O)(=O)c4ccc(Cl)cc4)c(=O)[nH]c3c2)cc1	84%
Cc1ccc(-c2noc(-c3ccc(N4CCN(C)CC4)c([N+](=O)[O-])c3)n2)cc1	85%
CC1CN(C(=O)CCC(=O)Nc2cc(F)ccc2F)c2ccccc2S1 (stereo unspecified)	51%
CCOc1nc(-c2ccc(C)cc2)ccc1-c1noc(-c2ccccc2F)n1	54%
N#Cc1c2c(c(N3CCOCC3)[nH]c1=S)CCCC2	94%
COc1cc(NC(=O)c2ccc(-n3cnc4cccnc43)cc2)cc(OC)c1	55%

Structure (SMILES)	survival
COc1cc(OC)c(NC(=O)Nc2nnc(N(C)C3CCCCC3)s2)cc1Cl	23% (active)
CCOc1ccc(-n2nc(CO)c(C(=O)NCc3cccnc3)n2)cc1	44% (active)
O=C(CSc1nc(Nc2ccc(F)c(F)c2)c2ccccc2n1)c1ccc(Cl)cc1	101%
CCN(CC)C(=O)c1sc2c(c1C)c(=O)n(-c1ccc(Cl)c(Cl)c1)c(=O)n2Cc1ccccc1C#N	83%
CC(=O)Nc1nonc1-c1nnc(SCc2ccccc2Cl)n1C	42% (active)
Cc1ccc(CNCC(C)O)s1 (stereo unspecified)	73%
COc1ccc(C2CC(c3c(O)n(C4CCCCC4)c(=O)[nH]c3=O)=Nc3ccccc3S2)cc1 (stereo unspecified)	48%
Cc1ccccc1NC(=O)c1ccc2[nH]c(C)c(C)c2c1	123%
CCN1C(=O)CC(C(=O)Nc2ccc(OC)cc2)SC1=Nc1ccc(C)c(C)c1 (stereo unspecified)	50%
Cc1cccc(N(CC(=O)NCCSCc2cccc(Cl)c2)S(=O)(=O)c2ccccc2)c1C	57%
CC(C)c1c(O)nc(SCCN2CCOCC2)[nH]c1=O	92%
CCOc1ccc(NC(=O)CCNS(=O)(=O)c2cccc3nsnc23)cc1	52%
O=C(Nc1ccc(S(=O)(=O)N2CCCCC2c2cccnc2)cc1)c1ccc(Br)cc1 (stereo unspecified)	92%
COc1ccc(N2CCN(Cc3nc4c(c(=O)[nH]c(=O)n4C)n3Cc3ccccc3F)CC2)cc1	119%
COC(=O)c1cc2sc(C)cc2n1Cc1ccc(Br)cc1F	89%
CCCNS(=O)(=O)c1ccc2[nH]c(=O)[nH]c2c1	96%
CCOC(=O)c1sc(NC(=O)C2c3ccccc3Oc3ccccc32)c(C#N)c1C	72%
COc1ccc(CCNC(=O)C2CCCN(S(=O)(=O)c3ccc4c(c3)oc(=O)n4C)C2)cc1OC (stereo unspecified)	72%
O=S(=O)(c1ccccc1)c1nnn2c1nc(N1CCN(c3ccccc3)CC1)c1cc(Cl)ccc12	91%
COc1cc2c(=O)c(S(=O)(=O)c3ccc(F)cc3)cn(Cc3ccccc3C)c2cc1OC	55%
Cc1cccc(C)c1NC(=O)c1nc(S(C)(=O)=O)ncc1N(Cc1ccc(C(C)(C)C)cc1)Cc1ccco1	49%
CCN(CC)C(=O)Cn1c(=O)n(-c2ccc(OC)cc2OC)c(=O)c2c(C)c(C(=O)N(CC)CC)sc21	89%
Cc1ccc(C(=O)c2cn(Cc3ccccc3)c3ccccc3c2=O)cc1	75%
COc1ccc(CCNC(=O)c2ccc3c(c2)nc2n3CCOC2)cc1OC	-2% (active)

Source: PubChem BioAssay AID463173 (ICCB-Longwood Screening Facility, Harvard Medical School, 2010)
